Pf apPOL inh: Pf-apPOL inhibitors, biochemical, fluorescence. Plasmodium falciparum apicoplast DNA polymerase (apPOL). Recombinant Pf-apPOL, molecular beacon fluorescence, 1.5 h. inhibition, % at 10 µM. hit rate 0.25% among 210,000
mHTT CaM bind: mutant huntingtin-calmodulin interaction inhibitors – biochemical, AlphaScreen, primary screen; AID 1671202, 2021; P42858; hit rate 3.6% among 190,000; inhibition, % at 15 µM; AlphaScreen His-mHTT/GST-CaM binding, luminescence;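 note: 0% = both proteins with DMSO and 100% = one protein alone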
* marks the source's active call; other numbers are inactive results; · = no result shown. The sample as a whole holds a higher share of hits than the screen did. Cut-off read from the data, not from the text of the source: active = inhibition above about 50%; inactive = the rest.

SMILES	Pf apPOL inh	mHTT CaM bind
Cc1nc(C(=O)NCCc2ccc(Cl)cc2)c(C)n1C1CCN(S(C)(=O)=O)CC1	1	61*
COc1ccc(/C=C/c2ccc3c(Cl)ccc(O)c3n2)cc1	-3	79*
CCOc1ccccc1/C=C1\C(=O)Nc2ccc(Cl)cc21	6	64*
O=C(NCCc1ccccc1)c1ccccc1CN1C(=O)c2ccccc2C1=O	-8	1
CCCn1c(=O)c(-c2ccc(C(=O)N3CCN(C)CC3)cc2)nc2ccccc21	-1	4
O=C1Nc2ccccc2C12CCN(S(=O)(=O)c1cccc(Cl)c1)C2 (stereo unspecified)	-1	77*
CC1=NN(c2ccccc2)C(=O)C1N=Nc1ccc([N+](=O)[O-])cc1 (stereo unspecified)	-4	·
CCN(Cc1ccccc1)Cc1ccccc1[N+](=O)[O-]	-8	-22
O=C(NNC(=S)NC1CC2C=CC1C2)c1ccco1 (stereo unspecified)	-10	·
CCCCNC(=O)c1cccnc1N1CCNC(c2ccccc2)C1 (stereo unspecified)	1	-3
COc1ccc(OC)c(CNc2sc3c(c2C(=O)Nc2ccccc2OC)CCC3)c1	4	82*
COc1cc(C(Nc2cc(C)ccn2)c2ccc3cccnc3c2O)ccc1O (stereo unspecified)	2	100*
Cc1ccccc1C(=O)NCCCn1cccc1	-9	2
CCc1ccc(C(=O)Nc2nnc3ccccn23)cc1	-11	58*
COc1cc(OC)c(C=Nc2ccccc2)cc1Br	-2	4
CCc1ccc(NC(=O)NC2CCN(c3nc4ccccc4n(CC)c3=O)CC2)cc1	8	5
CCOC(=O)CS(=O)(=O)C(c1ccccc1)S(=O)(=O)CC(=O)OCC	13	·
Cc1c(CCOC(=O)C23CC4CC(CC(C)(C4)C2)C3)sc[n+]1CC(=O)c1ccccc1	-1	99*
COc1cc(C(=O)N2CC(=O)Nc3ccc(F)cc3C2c2ccc(F)cc2)cc(OC)c1OC (stereo unspecified)	-8	20
CC1(C(=O)NCc2ccccc2)CCCN(S(=O)(=O)c2ccc(F)c(Cl)c2)C1 (stereo unspecified)	0	66*
O=C1CC(c2ccc3c(c2)OCO3)CC2=C1C(c1ccc(C(F)(F)F)cc1)Nc1ccccc1N2 (stereo unspecified)	2	62*
N#CC1=C(N)Oc2n[nH]c(-c3ccccc3)c2C1c1ccc2c(c1[N+](=O)[O-])OCO2 (stereo unspecified)	-4	51*
CC(NC(=O)C1CCCN(S(=O)(=O)N2CCCC2)C1)c1ccc2c(c1)OCCO2 (stereo unspecified)	-22	-2
O=[N+]([O-])c1cc(CN2CCOCC2)c(O)c2ncccc12	-46	100*
O=C(C1CCN(Cc2ccccc2Cl)CC1)N1CCN(c2ccccc2F)CC1	1	12
SMILES	Pf apPOL inh	mHTT CaM bind
CN1CCc2c(sc3c2C(=O)NC(c2ccc(COc4ccc(Cl)c(Cl)c4)o2)N3)C1 (stereo unspecified)	-10	81*
COCCNC(=S)N1CCc2cc(OC)c(OC)cc2C1COc1ccc(C(=O)OC)cc1 (stereo unspecified)	-6	34
CC(=NOCc1nc(-c2cccc(Cl)c2)no1)c1ccc(Cl)cc1	4	·
COC(=O)c1ccc(OCC2c3cc(OC)c(OC)cc3CCN2C(=O)c2ccc(OC)cc2)cc1 (stereo unspecified)	-4	47
O=C(CSc1nnc(COc2ccc3c(c2)CCCC3)o1)NCc1ccccc1	95*	0
COC(=O)C1C(=O)C2=C(CC1C)NC(C)=C(C(=O)OC1CCCCC1)C2c1ccc(C)c([N+](=O)[O-])c1 (stereo unspecified)	-4	33
CC1CCN(C(=O)C2c3ccccc3CCN2CC(=O)Nc2ccc(Cl)cc2F)CC1 (stereo unspecified)	-3	68*
Cc1noc(C)c1CC(=O)N1CCCn2cc(-c3ccccc3F)nc21	0	4
CCN1C(=O)C(=Cc2ccc(O)c(OC)c2)SC1=S	-26	39
Cn1c(N2CCC(C(=O)N3CCN(c4ccccc4F)CC3)CC2)cc(=O)n(C)c1=O	1	27
Cc1oc(C(=O)NNC(=O)Nc2cccc(C(F)(F)F)c2)nc1-c1ccccc1	-13	·
O=C(c1cccn2c(=O)c3cc(Cl)ccc3nc12)N1CCc2ccccc2C1	-3	62*
O=C(Nc1ccc(OC(=O)N(c2ccccc2)c2ccccc2)cc1)N1CCOCC1	2	26
COc1ccc(NC(=O)c2sc3nc(C)nc(N4CCCCC4C)c3c2C)c(OC)c1 (stereo unspecified)	-4	11
COc1ccc(C(NC(=O)c2ccccc2)c2ccc3cccnc3c2O)cc1 (stereo unspecified)	3	100*
CC1(C)CC(=O)C2=C(C1)N(c1ccc(S(N)(=O)=O)cc1)C(N)=C(C#N)C2c1ccsc1 (stereo unspecified)	-9	26
Cc1ccc(Cl)cc1N1CCN(C(=O)C2(S(=O)(=O)c3ccc(Cl)cc3)CC2)CC1	1	92*

Screening results deposited in PubChem BioAssay by University of Kansas High Throughput Screening Laboratory.
